Legend:
Conditions in all cases: concentration: 1 μM,replicates: in singlicate; n = 1
WNK1 = test system: WNK1
WNK2 = test system: WNK2
WNK3 = test system: WNK3
WNK4 = test system: WNK4
YANK1 = test system: T1, YANK1
T1 construct: gene STK32A

YANK2 = test system: T2, YANK2
T2 construct: gene STK32B

YANK3 = test system: T3, YANK3
T3 construct: gene STK32C

YES = test system: T4, YES
T4 construct: gene YES1

YSK1 = test system: T5, YSK1
T5 construct: gene STK25

YSK4 = test system: T6, YSK4
T6 construct: gene MAP3K19

ZAK = test system: ZAK
ZAP70 = test system: ZAP70
p38-alpha = test system: T7, p38-alpha
T7 construct: gene MAPK14

p38-beta = test system: T8, p38-beta
T8 construct: gene MAPK11

p38-delta = test system: p38-delta
p38-gamma = test system: T9, p38-gamma
T9 construct: gene MAPK12
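Note: KINOMEscan kinase panel screen.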

| SMILES | %Inh (WNK1) [%] | %Inh (WNK2) [%] | %Inh (WNK3) [%] | %Inh (WNK4) [%] | %Inh (YANK1) [%] | %Inh (YANK2) [%] | %Inh (YANK3) [%] | %Inh (YES) [%] | %Inh (YSK1) [%] | %Inh (YSK4) [%] | %Inh (ZAK) [%] | %Inh (ZAP70) [%] | %Inh (p38-alpha) [%] | %Inh (p38-beta) [%] | %Inh (p38-delta) [%] | %Inh (p38-gamma) [%] |
| --- | --- | --- | --- | --- | --- | --- | --- | --- | --- | --- | --- | --- | --- | --- | --- | --- |
| C=CC(=O)Nc1cc2c(Nc3ccc(F)c(Cl)c3)ncnc2cc1OCCCN1CCOCC1 [GW781483] | 16 | 0 | 20 | 0 | 17 | 0 | 0 | 15 | 0 | 49 | 0 | 31 | 19 | 0 | 20 | 0 |
| Cc1cc(C(=O)Nc2ccc(Oc3ccc4nc(NC(=O)C5CC5)cn4n3)cc2)nn1-c1ccccc1 | 0 | 0 | 0 | 10 | 0 | 3 | 0 | 25 | 1 | 1 | 48 | 0 | 11 | 27 | 0 | 52 |
| Cc1ccc(-n2nc(C(C)(C)C)cc2NC(=O)Nc2ccc(OCCN3CCOCC3)c3ccccc23)cc1 [GW839464] | 0 | 1 | 0 | 0 | 0 | 0 | 0 | 32 | 0 | 0 |  | 0 |  | 56 | 90.5 |  |
| CCN(CC)CCOc1ccc(Nc2ncc3cc(-c4c(Cl)cccc4Cl)c(=O)n(C)c3n2)cc1 [SB-601273] | 26 | 86 | 66 | 42 | 95.1 |  | 27 | 100 | 37 | 99.2 | 94.2 | 63 | 100 | 98.1 | 16 | 18 |
| O=C(NCCNc1ccnc(NCc2ccc(F)cc2)n1)c1cc2ccccc2s1 [GSK1379944] | 10 | 1 | 4 | 3 | 19 | 0 | 7 | 11 | 0 | 27 | 14 | 0 | 77 | 0 | 40 | 0 |
| NC(=O)c1cc(-c2ccccc2)cc2c(C3CCNCC3)c[nH]c12 [GSK301362] | 11 | 6 | 17 | 41 | 4 | 0 | 26 | 24 | 1 | 50 | 0 | 0 | 0 | 0 | 35 | 0 |
| CCN(CC)CCCCNc1ncc2cc(-c3c(Cl)cccc3Cl)c(NC(=O)NC(C)(C)C)nc2n1 | 0 | 51 | 0 | 0 | 53 | 32 | 0 | 94.6 | 58 | 49 | 1 | 0 | 98.2 | 81 | 28 | 26 |
| CC(C)Nc1cc(-c2ccc3c(N)n[nH]c3c2)nc(N)n1 [GSK2221681] | 0 | 0 | 0 | 0 | 37 | 0 | 2 | 4 | 14 | 41 | 0 | 0 | 0 | 0 | 1 | 2 |
| CN(C)CCOc1ccc(-c2cc(-c3c[nH]nc3-c3ccccn3)ccn2)cc1 [GW835314] | 9 | 13 | 0 | 0 | 89 | 0 | 0 | 55 | 0 | 28 | 60 | 11 | 16 | 4 | 0 | 27 |
| COc1ccc(C[C@@H](CN)NC(=O)c2cc(Br)c(-c3ccnc4[nH]ccc34)s2)cc1.Cl.Cl [GSK1389063] | 11 | 32 | 5 | 0 | 71 | 46 | 50 | 22 | 100 | 99.6 | 0 | 0 | 0 | 0 | 46 | 0 |
| Nc1nc(Nc2ccccc2)cc(-c2ccc3c(N)n[nH]c3c2)n1 [GSK2225749] | 5 | 0 | 7 | 0 | 15 | 0 | 6 | 0 | 0 | 46 | 3 | 0 | 0 | 0 | 0 | 0 |
| Cl.Cl.NC[C@H](CC1CCCCC1)NC(=O)c1cc(Br)c(-c2ccnc3[nH]ccc23)s1 [GSK1581427] | 0 | 3 | 5 | 0 | 42 | 0 | 18 | 1 | 0 | 99.6 | 0 | 0 | 0 | 0 | 4 | 0 |
| CCn1c(-c2nonc2N)nc2c(C#CC(C)(C)O)nc(OCCN)cc21.Cl.Cl [GSK902056] | 12 | 24 | 28 | 2 | 12 | 0 | 35 | 19 | 0 | 99.7 | 14 | 0 | 0 | 0 | 16 | 0 |
